# Data as given in PubChem BioAssay (NCI).
# This is part of a sample that, as a whole, favours compounds with a hit. Of some 79,000 tested, about 15% had one in any assay. Unmarked numbers belong to inactive results. Calls of active or inactive are those of the source. Cut-off read from the data, not from the text of the source: active = growth inhibition above about 70%; inactive = the rest.
# What was measured:
# [1] = NCI Yeast Anticancer Drug Screen. Data for the rad52 strain (AID 147);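 note: 0% = growth of vehicle-treated control cultures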; details: S. cerevisiae rad52 mutant growth inhibition, stronger effect = higher value
# Outline: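 Vehicle-treated cultures served as the reference for growth inhibition of compound-exposed yeast bearing a DNA repair mutation.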
# [2] = NCI Yeast Anticancer Drug Screen. Data for the wt1 strain (AID 149);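 note: 0% = growth of vehicle-treated wt1 cultures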; details: S. cerevisiae wt1 strain (SPY 50644) growth inhibition, stronger effect = higher value
# Outline: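 Using yeast strain wt1, compound-induced growth inhibition was determined against vehicle-treated cultures.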
# [3] = NCI Yeast Anticancer Drug Screen. Data for the rad50EPP+ strain (AID 151);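 note: 0% = growth of vehicle-treated control cultures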; details: S. cerevisiae rad50 mutant strain, stronger effect = higher value
# Outline: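 In this screen, rad50EPP+ yeast were exposed to compounds. Growth inhibition was scored against vehicle-treated controls.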
# [4] = NCI Yeast Anticancer Drug Screen. Data for the mgt1 strain (AID 153); details: S. cerevisiae mgt1 mutant growth inhibition, stronger effect = higher value
# Outline: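 mgt1 strain exposed; growth vs vehicle control recorded as inhibition.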
# [5] = NCI Yeast Anticancer Drug Screen. Data for the rad50 strain (AID 155);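 note: 0% = growth of vehicle-only cultures of the same strain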; details: S. cerevisiae rad50 strain growth inhibition, stronger effect = higher value
# Outline: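 Relative growth inhibition (compound vs vehicle) was measured in yeast with a defined repair-gene alteration.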
# [6] = NCI Yeast Anticancer Drug Screen. Data for the mec2-1 strain (AID 157); details: S. cerevisiae mec2-1 strain, stronger effect = higher value
# Outline: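 Vehicle-treated cultures served as reference for growth inhibition of compound-exposed mec2-1 yeast.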
# [7] = NCI Yeast Anticancer Drug Screen. Data for the rad14 strain (AID 159);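 note: 0% = growth of vehicle-treated control cultures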; details: S. cerevisiae rad14 strain growth inhibition, stronger effect = higher value
# Outline: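 Screen for anticancer potential: a yeast strain altered in DNA damage repair is grown with compound, and reduced growth is quantified against vehicle controls.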
# [8] = NCI Yeast Anticancer Drug Screen. Data for the sgs1 mgt1 strain (AID 161);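 note: 0% = growth of cultures given vehicle only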; details: S. cerevisiae sgs1 mgt1 strain, stronger effect = higher value
# Outline: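 Read-out: growth inhibition vs vehicle controls. Cells: mutant yeast strain deficient in DNA damage repair.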
# [9] = NCI Yeast Anticancer Drug Screen. Data for the CLN2oe strain (AID 163);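 note: 0% = growth of vehicle-only control cultures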; details: S. cerevisiae CLN2oe strain, stronger effect = higher value
# Outline: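 Inhibition relative to vehicle-treated yeast is reported. Cells: strain with genetic alteration in cell-cycle control, grown with compound.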
# [10] = NCI Yeast Anticancer Drug Screen. Data for the cln2 rad14 strain (AID 165);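 note: 0% = growth equal to vehicle treated cultures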; details: S. cerevisiae cln2 rad14 strain, stronger effect = higher value
# Outline: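 Each compound was tested on cln2 rad14 yeast. Inhibition of growth was calculated against vehicle-exposed controls.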
# [11] = NCI Yeast Anticancer Drug Screen. Data for the bub3 strain (AID 167); details: S. cerevisiae bub3 mutant strain, stronger effect = higher value
# Outline: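 Screening used yeast with an engineered genetic alteration affecting cell cycle control. Compound-exposed cultures were compared with vehicle cultures, and reduced growth was taken as inhibition.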
# [12] = NCI Yeast Anticancer Drug Screen. Data for the wt2 strain (AID 169);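 note: 0% = growth of vehicle-treated yeast cultures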; details: S. cerevisiae wt2 strain growth inhibition, stronger effect = higher value
# Outline: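 Inhibition of yeast growth was determined after compound treatment, normalised to controls receiving only vehicle.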
# [13] = NCI Yeast Anticancer Drug Screen. Data for the mlh1 strain (AID 171);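 note: 0% = growth of vehicle-treated control cultures of the same strain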; details: S. cerevisiae mlh1 strain growth inhibition, stronger effect = higher value
# Outline: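 Vehicle-normalised growth inhibition of a repair- or checkpoint-altered yeast strain following compound treatment.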
# [14] = NCI Yeast Anticancer Drug Screen. Data for the sgs1 strain (AID 173);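 note: 0% = growth of vehicle-only control cultures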; details: S. cerevisiae sgs1 mutant, stronger effect = higher value
# Outline: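 Screen format: yeast with repair or checkpoint alterations, compound exposure, growth read relative to vehicle.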
# [15] = NCI Yeast Anticancer Drug Screen. Data for the mlh1 rad18 strain (AID 175); details: S. cerevisiae mlh1 rad18 strain growth inhibition, stronger effect = higher value
# Outline: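 Vehicle-treated cultures served as the reference for growth inhibition in a yeast strain carrying DNA damage repair alterations exposed to each compound.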
# [16] = NCI Yeast Anticancer Drug Screen. Data for the rad18 strain (AID 177); details: S. cerevisiae rad18 mutant growth inhibition, stronger effect = higher value
# Outline: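 Test articles were incubated with altered yeast defective in DNA damage repair. Results are given as inhibition of growth versus vehicle.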
# [17] = at 5.0 µM (retest, dose inferred, filed as 0.5)
# [18] = at 50.0 µM (retest, dose inferred, filed as 5.0)
smiles,measurement,setting,value
S=c1[nH]c2cc3ccccc3cc2[nH]1,growth inhibition,[1]; at 1.2 µM,-42%
same,growth inhibition,[1]; at 3.7 µM,-46%
same,growth inhibition,[1]; at 11.0 µM,-37%
same,growth inhibition,[1]; at 33.0 µM,-31%
same,growth inhibition,[1]; at 100.0 µM,-19%
same,growth inhibition,[2]; at 1.2 µM,-24%
same,growth inhibition,[2]; at 3.7 µM,-6%
same,growth inhibition,[2]; at 11.0 µM,6%
same,growth inhibition,[2]; at 33.0 µM,3%
same,growth inhibition,[2]; at 100.0 µM,2%
same,growth inhibition,[3]; at 1.2 µM,-12%
same,growth inhibition,[3]; at 3.7 µM,3%
same,growth inhibition,[3]; at 11.0 µM,-4%
same,growth inhibition,[3]; at 33.0 µM,14%
same,growth inhibition,[3]; at 100.0 µM,38%
same,growth inhibition,[4]; at 1.2 µM,-36%
same,growth inhibition,[4]; at 3.7 µM,-7%
same,growth inhibition,[4]; at 11.0 µM,-15%
same,growth inhibition,[4]; at 33.0 µM,6%
same,growth inhibition,[4]; at 100.0 µM,16%
same,growth inhibition,[5]; at 1.2 µM,-25%
same,growth inhibition,[5]; at 3.7 µM,-25%
same,growth inhibition,[5]; [17],5%
same,growth inhibition,[5]; at 11.0 µM,-11%
same,growth inhibition,[5]; at 33.0 µM,3%
same,growth inhibition,[5]; [18],86% (active)
same,growth inhibition,[5]; at 50.0 µM,71.2% (active)
same,growth inhibition,[5]; at 100.0 µM,17%
same,growth inhibition,[6]; at 1.2 µM,-25%
same,growth inhibition,[6]; at 3.7 µM,-13%
same,growth inhibition,[6]; [17],-3%
same,growth inhibition,[6]; at 11.0 µM,-8%
same,growth inhibition,[6]; at 33.0 µM,1%
same,growth inhibition,[6]; [18],17%
same,growth inhibition,[6]; at 50.0 µM,45.6%
same,growth inhibition,[6]; at 100.0 µM,24%
same,growth inhibition,[7]; at 1.2 µM,-14%
same,growth inhibition,[7]; at 3.7 µM,-11%
same,growth inhibition,[7]; at 11.0 µM,-7%
same,growth inhibition,[7]; at 33.0 µM,-10%
same,growth inhibition,[7]; at 100.0 µM,1%
same,growth inhibition,[8]; [17],-5%
same,growth inhibition,[8]; [18],15%
same,growth inhibition,[8]; at 50.0 µM,68.8%
same,growth inhibition,[9]; at 1.2 µM,-13%
same,growth inhibition,[9]; at 3.7 µM,-18%
same,growth inhibition,[9]; at 11.0 µM,-3%
same,growth inhibition,[9]; at 33.0 µM,-7%
same,growth inhibition,[9]; at 100.0 µM,18%
same,growth inhibition,[10]; [17],34%
same,growth inhibition,[10]; [18],57%
same,growth inhibition,[10]; at 50.0 µM,43.6%
same,growth inhibition,[11]; at 1.2 µM,-7%
same,growth inhibition,[11]; at 3.7 µM,15%
same,growth inhibition,[11]; [17],-4%
same,growth inhibition,[11]; at 11.0 µM,-9%
same,growth inhibition,[11]; at 33.0 µM,7%
same,growth inhibition,[11]; [18],83% (active)
same,growth inhibition,[11]; at 50.0 µM,68.9%
same,growth inhibition,[11]; at 100.0 µM,40%
same,growth inhibition,[12]; at 1.2 µM,-55%
same,growth inhibition,[12]; at 3.7 µM,-50%
same,growth inhibition,[12]; at 11.0 µM,-46%
same,growth inhibition,[12]; at 33.0 µM,-19%
same,growth inhibition,[12]; at 100.0 µM,-3%
same,growth inhibition,[13]; at 1.2 µM,-13%
same,growth inhibition,[13]; at 3.7 µM,-7%
same,growth inhibition,[13]; at 11.0 µM,-4%
same,growth inhibition,[13]; at 33.0 µM,14%
same,growth inhibition,[13]; at 100.0 µM,34%
same,growth inhibition,[14]; at 1.2 µM,-27%
same,growth inhibition,[14]; at 3.7 µM,-8%
same,growth inhibition,[14]; at 11.0 µM,-4%
same,growth inhibition,[14]; at 33.0 µM,20%
same,growth inhibition,[14]; at 100.0 µM,25%
same,growth inhibition,[15]; [17],9%
same,growth inhibition,[15]; [18],78% (active)
same,growth inhibition,[15]; at 50.0 µM,67.6%
same,growth inhibition,[16]; at 1.2 µM,-9%
same,growth inhibition,[16]; at 3.7 µM,2%
same,growth inhibition,[16]; at 11.0 µM,11%
same,growth inhibition,[16]; at 33.0 µM,18%
same,growth inhibition,[16]; at 100.0 µM,17%
